Laboratory results reported in PubChem BioAssay (NCI).
The panel holds about 79,000 compounds, 15% with a hit somewhere; the sample as a whole holds those more often. Values without a mark were called inactive. Activity calls are given as the source filed them. Cut-off read from the data, not from the text of the source: active = growth inhibition above about 70%; inactive = the rest.

Assay: NCI Yeast Anticancer Drug Screen. Data for the rad14 strain (AID 159);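 note: 0% = growth of vehicle-treated control cultures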
Settings: S. cerevisiae rad14 strain growth inhibition, stronger effect = higher value
Protocol: Growth inhibition of yeast strains with defined genetic alterations is measured as a screen for potential anti-cancer activity. Selected strains with alterations in DNA damage repair or cell cycle control were exposed to compounds and growth inhibition was measured relative to vehicle treated controls. The strain used in this assay is rad14

SMILES	growth inhibition (at 1.2 µM)	growth inhibition (at 3.7 µM)	growth inhibition (at 11.0 µM)	growth inhibition (at 33.0 µM)	growth inhibition (at 100.0 µM)
CC(C)(C)[Si](C)(C)OCC1OC(n2cnc3c(N)ncnc32)C2OC(=S)OC12 (stereo not given)	0%	2%	3%	11%	96% (active)
O=c1c(Br)cc2c(-c3ccccc3)c3cc(Br)c(O)c(Br)c3oc-2c1Br	2%	17%	31%	22%	-4%
O=C(Cc1ccccc1)c1ccc(O)cc1	-13%	-25%	-5%	62%	89% (active)
Cc1cc(N(CCOS(C)(=O)=O)CCOS(C)(=O)=O)ccc1C=O	20%	36%	50%	64%	83% (active)
CCN(CC)c1ccc(N=Nc2cc(S(=O)(=O)O)ccc2O)c(O)c1	-15%	-9%	3%	1%	5%
CCN(CC)CCSc1c2ccccc2nc2cc(NCC(=O)Nc3ccccc3-c3ccccc3NC(=O)CNc3ccc4c(SCCN(CC)CC)c5ccccc5nc4c3)ccc12	-14%	-15%	-12%	74% (active)	96% (active)
CN(C)c1ccc(C(c2ccc(Cl)cc2)c2ccc(N(C)C)cc2)cc1	82% (active)	98% (active)	98% (active)	94% (active)	84% (active)
O=S(=O)(Oc1c(Cl)cc(Cl)cc1Cl)c1ccccc1	0%	0%	8%	11%	12%
